Activity calls are given as the source filed them. The calls were made as follows: active = hit-call score of the fitted dose curve at least 0.9, where 1 is the maximum; inactive = score below 0.9.

Sequence of Transcription factor E2F1 (Homo sapiens) (Q01094 whole entry, looked up): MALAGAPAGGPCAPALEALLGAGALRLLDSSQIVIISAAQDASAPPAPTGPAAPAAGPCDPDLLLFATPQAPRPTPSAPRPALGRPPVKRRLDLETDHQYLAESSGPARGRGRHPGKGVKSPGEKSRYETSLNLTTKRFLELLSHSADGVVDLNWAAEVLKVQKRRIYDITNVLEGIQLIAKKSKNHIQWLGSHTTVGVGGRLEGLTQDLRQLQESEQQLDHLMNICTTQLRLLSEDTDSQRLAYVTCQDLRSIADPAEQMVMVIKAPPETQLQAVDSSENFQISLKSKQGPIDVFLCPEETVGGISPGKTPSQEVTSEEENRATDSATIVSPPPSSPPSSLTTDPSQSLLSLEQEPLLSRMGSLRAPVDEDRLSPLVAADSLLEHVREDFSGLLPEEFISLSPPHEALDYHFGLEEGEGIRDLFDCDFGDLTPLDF

The experiment concerns the target Transcription factor E2F1 (Homo sapiens) (UniProt Q01094). Put plainly: ATG_E2F_CIS: Attagene CIS-FACTORIAL HepG2 Assay for human E2F Transcription Factor 1 (AID 2282935). The following applies: HepG2 Attagene cis-reporter, E2F reporter RNA transcripts; actives raise or lower the signal. As for the experimental part:
ATG_CIS is a cell-based, multiplexed-readout assay that uses HepG2, a human liver cell line, with measurements taken at 24 hours after chemical dosing in a 24-well plate.ATG_E2F_CIS is one of 52 assay component(s) measured or calculated from the ATG_CIS assay. It is designed to make measurements of mRNA induction, a form of inducible reporter, as detected with fluorescence intensity signals by Reverse transcription polymerase chain reaction (RT-PCR) and Capillary electrophoresis technology.Data from the assay component ATG_E2F_CIS was analyzed into 1 assay endpoint. This assay endpoint, ATG_E2F_CIS, was analyzed with bidirectional fitting relative to DMSO as the negative control and baseline of activity. Using a type of inducible reporter, measures of mRNA for gain or loss-of-signal activity can be used to understand the reporter gene at the transcription factor-level as they relate to the gene E2F1. Furthermore, this assay endpoint can be referred to as a primary readout, because this assay has produced multiple assay endpoints where this one serves a reporter gene function. To generalize the intended target to other relatable targets, this assay endpoint is annotated to the dna binding intended target family, where the subfamily is E2F transcription factor.
Human liver HepG2 cells are transiently transfected with multiple reporter transcription units (MRTUs) in 6-well plates using FuGene 6 reagent (Roche; 3 ml FuGene/1 mg DNA). The MRTU constructs are regulated by a cis-regulating element (promoter). […] A major difference between the CIS and TRANS system is that in CIS activities of endogenous TFs are measured, whereas the TRANS assay evaluates changes in activities of exogenous, chimeric NR-Gal4 proteins. […] At the end of 24 hour incubation, total RNA was isolated using TriZol reagent (Invitrogen). The isolated RNA is then reverse-transcribed using oligo(dT) primer and Mo-MLV reverse transcriptase (Invitrogen) with DNAse I (Ambion) treatment for 30 min. The one-tenth of the produced cDNA was amplified by PCR using Taq DNA polymerase (Invitrogen) and two reporter sequence-specific primers. The PCR products were fluorescently labeled by primer extension with 6-arboxyfluorescein (6-FAM) 5'-labeled reporter sequence-specific primer (2 min at 95 C, 20 s at 68 C and 10 min at 72 C) and these products were digested with 5U of HpaI (New England Biolabs) for 2h at 37 C. The fragments were purified using Qiaquick PCR columns (Qiagen), analyzed on an ABI 3130xL genetic analyzer (Applied Biosystems) with peak positions identified by using a set of X-rhodamine (ROX)-labeled MapMarker1000 molecular weight standards (BioVentures). The raw capillary electrophoresis data was processed using Attagraph software (Attagene).
Consider `CN(C1CCCCC1)C1CCCCC1`, for which the result was inactive. On the same count and under the same terms, as for `CC(O)(CS(=O)(=O)c1ccc(F)cc1)C(=O)Nc1ccc(C#N)c(C(F)(F)F)c1` (stereo not given), the entry is “inactive”; as for `O=NN1CCCCCC1`, “inactive”. Same read-out and setting: then `Nc1cccnc1`, with “inactive”; and `ClCc1ccccc1CCl`, with “inactive”; and `COCCl`, with “inactive”. On the same count and under the same terms, as for `CC(=O)CN(CC(C)=O)N=O`, the entry is “inactive”; as for `O=[N+]([O-])c1c2ccccc2cc2ccccc12`, “inactive”. Take `CC(C)(C)c1ccc(CCOc2ncnc3ccccc23)cc1`: the outcome was inactive. Same read-out and setting: then `CCCCN(CCCC)C(=S)[S-].CCCCN(CCCC)C(=S)[S-].[Ni+2]`, with “inactive”; and `Cc1ccc2nc3sc(=O)sc3nc2c1`, with “inactive”; and `O=C(NC(=O)c1c(F)cccc1F)Nc1ccc(Cl)cc1`, with “inactive”. On the same count and under the same terms, then `O=C(Cc1ccccc1)OCCc1ccccc1`, with “inactive”; and `Cc1cc(Cl)ccc1OCCCC(=O)O`, with “inactive”; and `COc1ccc(N)cc1`, with “inactive”. For `O=S(=O)(Oc1ccc(Cl)cc1)c1ccc(Cl)cc1`, the call was inactive. As to `C=C(C)C(=O)OCC(CC)CCCC` (stereo not given), the molecule was called inactive. As for `O=CCCl`, the call was inactive. `Cl[C@H]1OCCO[C@@H]1Cl`: the result was inactive. On the same count and under the same terms, as for `CCN(N=O)C(N)=O`, the entry is “inactive”; as for `CCOP(=S)(OCC)SCS(=O)(=O)C(C)(C)C`, “inactive”; as for `C[As+](C)(C)CC(=O)[O-]`, “inactive”.

With `Oc1cc(Cl)c(Cl)cc1Cl`, the result was inactive. The same measure, in the same setting: then `CCOP(=S)(OCC)Oc1ccc(Cl)cc1Cl`, with “inactive”. On to `CC(C)(COCC1CO1)COCC1CO1` (stereo not given), for which the outcome was inactive. Still for that read-out and setting: as for `O=NN1CCCCCCC1`, the entry is “inactive”; as for `COP(=S)(OC)Oc1cc(Cl)c(I)cc1Cl`, “inactive”; as for `CCOC(=O)Cc1ccccc1`, “inactive”. The same measure, in the same setting: then `NC(=O)c1ccc(N)nc1`, with “inactive”; and `c1cc[c]([Sb]([c]2ccccc2)[c]2ccccc2)cc1`, with “inactive”. `O=C(CCl)Nc1ccccc1`: the half-maximal activity concentration (AC50) was 147 µM (active). Consider `CC(C)(C#N)N=NC(C)(C)C#N`, for which the result was inactive. With `CC1(C)[C@H](C(=O)O[C@H](C#N)c2cccc(Oc3ccccc3)c2)[C@@H]1/C=C(\Cl)C(F)(F)F`, the molecule was classed as inactive. As for `OCC(c1ccc(Cl)cc1)c1ccc(Cl)cc1`, the molecule was called inactive. Same read-out and setting: as for `CC(c1ccccc1)(c1ccc(O)cc1)c1ccc(O)cc1`, the entry is “inactive”. On the same count and under the same terms, then `CNC(=O)O/N=C/C(C)(C)S(C)(=O)=O`, with “inactive”; and `CCCSP(=S)(OCC)Oc1ccc(SC)cc1` (stereo not given), with “inactive”. Same read-out and setting: then `CC(C)[N+](=O)[O-]`, with “inactive”. For `CC(C)CC(C)(c1ccc(O)cc1)c1ccc(O)cc1`, the call was inactive. Still for that read-out and setting: as for `Cc1cccc(N=Nc2ccc(N(C)C)cc2)c1`, the entry is “inactive”.

What is called AC50 is the concentration giving half of the maximal activity seen.

These data come from PubChem BioAssay (EPA / NIEHS).
